Test results from PubChem BioAssay (Tox21).
Inconclusive results are not listed. Active and inactive are the calls of the source. Unless noted, calls come from the whole dose curve; as a rule, active = well fitted curve in the direction sought with a large enough effect in the repeat runs; inconclusive = weak or mixed curves; inactive = no such curve, though single readings can be large; an effect the other way counts as inactive or inconclusive.

Legend:
[1] = qHTS assay for small molecule agonists of the p53 signaling pathway (AID 651631; calls by dose curve; note: nearly all actives have a fitted effect of over 15% in size; note: potency is the fitted concentration of half-maximal effect)
How it was run: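 Agonist mode screen using a stably integrated beta-lactamase gene under p53 response elements in HCT-116 cells. Compound exposure lasts 16 h at 37 °C; fluorescence intensity is measured following 2 h FRET substrate loading.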

[2] = qHTS assay to identify small molecule agonists of H2AX (AID 1224845; active = well fitted activation curve with a large enough effect in the signal ratio in the repeat runs, not every such curve was filed as active; the % refers to the signal ratio)
How it was run: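 Wild-type CHO-K1 cells, plated overnight, exposed 3hr at 37C to 15 concentrations (0.76% DMSO final). Lysed, then HTRF anti-pH2AX (S139) cryptate and anti-H2AX-d2 antibodies, 24 hr room temperature; 665/620 nm emission read.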

[3] = molecular target: Estrogen receptor beta (Homo sapiens) (UniProt Q92731); assay: qHTS assay to identify small molecule agonists of the estrogen receptor beta (ER-beta) signaling pathway (AID 1259377; active = well fitted activation curve with a large enough effect in the signal ratio in the repeat runs, not every such curve was filed as active; the % refers to the signal ratio)
Sequence of Estrogen receptor beta (Homo sapiens) (Q92731 whole entry, looked up, the tested form may be a part): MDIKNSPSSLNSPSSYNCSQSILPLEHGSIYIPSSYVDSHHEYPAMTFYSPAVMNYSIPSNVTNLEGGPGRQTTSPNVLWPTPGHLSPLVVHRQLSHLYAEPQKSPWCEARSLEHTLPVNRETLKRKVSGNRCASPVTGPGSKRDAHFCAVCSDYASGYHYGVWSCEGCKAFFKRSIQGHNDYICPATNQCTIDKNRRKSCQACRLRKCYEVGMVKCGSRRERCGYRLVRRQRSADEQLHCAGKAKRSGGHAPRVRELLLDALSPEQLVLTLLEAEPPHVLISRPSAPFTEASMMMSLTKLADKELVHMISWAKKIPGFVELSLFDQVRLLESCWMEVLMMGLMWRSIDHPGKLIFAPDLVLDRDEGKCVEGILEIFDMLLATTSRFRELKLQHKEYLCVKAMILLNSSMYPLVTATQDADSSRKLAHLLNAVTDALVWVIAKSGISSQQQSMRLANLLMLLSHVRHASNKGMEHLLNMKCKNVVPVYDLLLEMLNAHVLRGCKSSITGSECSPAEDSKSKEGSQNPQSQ
How it was run: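 Agonist mode cell assay in GripTite HEK293T cells expressing an ER-beta fusion that drives beta-lactamase from an Upstream Activator Sequence; 16 hr compound exposure at 37C, then 2 h LiveBLAzer B/G FRET substrate at room temperature, fluorescence read-out.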

[4] = molecular target: Acetylcholinesterase (Homo sapiens) (UniProt P22303); assay: Acetylcholinesterase (AChE) small molecule antagonists: colormetric cell-based qHTS assay (AID 1347395; calls by dose curve; note: nearly all actives have a fitted effect of over 30% in size)
Sequence of Acetylcholinesterase (Homo sapiens) (P22303 whole entry, looked up): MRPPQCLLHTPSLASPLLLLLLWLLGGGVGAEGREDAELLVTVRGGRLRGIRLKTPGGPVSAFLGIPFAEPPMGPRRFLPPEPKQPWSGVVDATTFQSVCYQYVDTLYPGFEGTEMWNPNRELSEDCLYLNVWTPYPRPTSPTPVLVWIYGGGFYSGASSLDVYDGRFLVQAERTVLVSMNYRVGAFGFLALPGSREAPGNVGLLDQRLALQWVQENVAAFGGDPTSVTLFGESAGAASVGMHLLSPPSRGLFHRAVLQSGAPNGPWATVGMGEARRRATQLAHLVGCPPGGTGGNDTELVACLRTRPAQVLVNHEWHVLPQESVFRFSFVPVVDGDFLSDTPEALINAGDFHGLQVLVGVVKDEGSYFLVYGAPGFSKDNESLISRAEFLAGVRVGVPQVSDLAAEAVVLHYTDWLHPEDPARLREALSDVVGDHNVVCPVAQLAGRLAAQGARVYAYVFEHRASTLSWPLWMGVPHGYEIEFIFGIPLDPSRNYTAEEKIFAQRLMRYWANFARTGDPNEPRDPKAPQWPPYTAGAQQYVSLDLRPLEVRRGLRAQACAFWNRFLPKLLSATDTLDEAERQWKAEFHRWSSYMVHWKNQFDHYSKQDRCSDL
How it was run: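 Cells (SH-SY5Y, 2,000 per well) are seeded and left overnight at 37 C. Compound is added for 30 min, then DTNB and acetylthiocholine for a further 90 min at 37 C before absorbance-based thiocholine detection.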

[5] = molecular target: Acetylcholinesterase (Homo sapiens) (UniProt P22303); assay: Acetylcholinesterase (AChE) small molecule antagonists: enzyme-based qHTS assay (AID 1347397; calls by dose curve; note: nearly all actives have a fitted effect of over 55% in size); conditions: Potency: AChE enzyme activity inhibition; outcome: AChE enzyme activity inhibition
How it was run: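 Enzyme inhibition was scored from DTNB-detected thiocholine formed by recombinant human AChE acting on acetylthiocholine. The 30 min compound preincubation and 10 min substrate reaction were both run at room temperature, with DMSO as vehicle control.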

[6] = molecular target: Acetylcholinesterase (Homo sapiens) (UniProt P22303); assay: Acetylcholinesterase (AChE) small molecule antagonists: fluorescence cell-based qHTS assay (AID 1347398; calls by dose curve; note: nearly all actives have a fitted effect of over 50% in size); conditions: Potency: AChE activity; outcome: AChE activity
How it was run: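 Endogenous acetylcholinesterase of SH-SY5Y neuroblastoma cells is measured in situ. After overnight attachment and 30 min compound exposure, cells receive acetylthiocholine and Thiolite Green; fluorescence is read after 40 min at room temperature.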

[7] = molecular target: Acetylcholinesterase (Homo sapiens) (UniProt P22303); assay: Acetylcholinesterase (AChE) small molecule antagonists: enzyme-based qHTS assay with human liver microsomes (AID 1347399; calls by dose curve; note: nearly all actives have a fitted effect of over 60% in size); conditions: Potency: qHTS inhibition; outcome: qHTS inhibition
How it was run: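 Recombinant human AChE (50 mU/mL in the enzyme mix) and human liver microsomes (0.25 mg/mL final) were preincubated with compound and NADPH (0.25 mg/mL final) for 30 min at 37 C. Acetylthiocholine/DTNB was then added; thiocholine was read colorimetrically after 10 min at room temperature.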

[8] = molecular target: Glucocorticoid receptor (Homo sapiens) (UniProt P04150); assay: qHTS assay to identify small molecule antagonists of the glucocorticoid receptor (GR) signaling pathway (AID 720692; active = well fitted inhibition curve with a large enough effect in the signal ratio in the repeat runs, not every such curve was filed as active; the % refers to the signal ratio)
Sequence of Glucocorticoid receptor (Homo sapiens) (P04150 whole entry, looked up): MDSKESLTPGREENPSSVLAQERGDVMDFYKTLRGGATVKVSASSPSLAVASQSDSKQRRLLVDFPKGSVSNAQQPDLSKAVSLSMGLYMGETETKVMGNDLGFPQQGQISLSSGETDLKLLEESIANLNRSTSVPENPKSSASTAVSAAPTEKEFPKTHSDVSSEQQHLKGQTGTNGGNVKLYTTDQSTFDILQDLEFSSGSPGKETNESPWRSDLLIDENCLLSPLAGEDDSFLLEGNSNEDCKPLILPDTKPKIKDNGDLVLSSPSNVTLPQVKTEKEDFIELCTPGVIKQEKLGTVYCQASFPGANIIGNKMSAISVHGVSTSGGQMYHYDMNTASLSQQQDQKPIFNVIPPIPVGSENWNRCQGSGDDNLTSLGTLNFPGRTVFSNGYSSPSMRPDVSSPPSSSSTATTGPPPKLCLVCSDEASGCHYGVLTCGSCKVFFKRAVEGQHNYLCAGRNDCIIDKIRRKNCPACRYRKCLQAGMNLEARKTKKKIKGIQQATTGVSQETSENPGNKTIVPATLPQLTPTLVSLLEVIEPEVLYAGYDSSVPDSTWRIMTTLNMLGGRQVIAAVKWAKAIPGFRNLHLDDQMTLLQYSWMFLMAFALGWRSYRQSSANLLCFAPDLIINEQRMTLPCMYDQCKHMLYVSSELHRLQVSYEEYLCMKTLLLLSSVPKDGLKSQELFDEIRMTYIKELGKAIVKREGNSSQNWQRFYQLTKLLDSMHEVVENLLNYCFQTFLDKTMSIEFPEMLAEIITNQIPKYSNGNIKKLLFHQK
How it was run: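 GR-bla HeLa cells carrying a GRE-driven beta-lactamase reporter received compound after 4 h plating, then dexamethasone (5 nM final). After 18 h at 37C, the FRET substrate was loaded for 2 h at room temperature and fluorescence read.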

[9] = molecular target: Estrogen receptor (Homo sapiens) (UniProt P03372); assay: qHTS assay to identify small molecule antagonists of the estrogen receptor alpha (ER-alpha) signaling pathway (AID 743069; active = well fitted curve in the direction sought with a large enough effect in the signal ratio in the repeat runs, not every such curve was filed as active; the % refers to the signal ratio)
Sequence of Estrogen receptor (Homo sapiens) (P03372 whole entry, looked up): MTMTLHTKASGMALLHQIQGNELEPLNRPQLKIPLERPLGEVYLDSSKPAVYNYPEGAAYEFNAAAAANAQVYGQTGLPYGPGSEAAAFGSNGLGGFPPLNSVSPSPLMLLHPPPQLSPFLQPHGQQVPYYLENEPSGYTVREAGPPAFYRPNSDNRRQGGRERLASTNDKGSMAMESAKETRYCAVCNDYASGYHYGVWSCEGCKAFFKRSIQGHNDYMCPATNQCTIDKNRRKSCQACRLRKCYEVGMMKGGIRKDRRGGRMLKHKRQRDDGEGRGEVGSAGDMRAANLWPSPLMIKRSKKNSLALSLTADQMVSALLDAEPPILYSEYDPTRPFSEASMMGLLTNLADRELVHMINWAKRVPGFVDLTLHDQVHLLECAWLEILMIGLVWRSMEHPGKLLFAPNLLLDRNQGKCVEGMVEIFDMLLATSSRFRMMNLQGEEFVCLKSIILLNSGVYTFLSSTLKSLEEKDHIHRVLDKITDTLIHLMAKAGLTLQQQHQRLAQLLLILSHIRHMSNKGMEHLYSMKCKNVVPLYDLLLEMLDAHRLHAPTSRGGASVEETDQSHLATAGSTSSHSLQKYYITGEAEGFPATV
How it was run: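 Reporter cells (ER-alpha-bla, HEK293 background) are conditioned overnight in stripped-serum medium (2% charcoal-stripped FBS). Compound and 17beta-estradiol exposure runs 18 hr at 37C, 5% CO2.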

[10] = molecular target: Androgen receptor (Homo sapiens) (UniProt P10275); assay: qHTS assay to identify small molecule agonists of the androgen receptor (AR) signaling pathway (AID 743036; active = well fitted activation curve with a large enough effect in the signal ratio in the repeat runs, with a control signal flat, not every such curve was filed as active; the % refers to the signal ratio)
Sequence of Androgen receptor (Homo sapiens) (P10275 whole entry, looked up): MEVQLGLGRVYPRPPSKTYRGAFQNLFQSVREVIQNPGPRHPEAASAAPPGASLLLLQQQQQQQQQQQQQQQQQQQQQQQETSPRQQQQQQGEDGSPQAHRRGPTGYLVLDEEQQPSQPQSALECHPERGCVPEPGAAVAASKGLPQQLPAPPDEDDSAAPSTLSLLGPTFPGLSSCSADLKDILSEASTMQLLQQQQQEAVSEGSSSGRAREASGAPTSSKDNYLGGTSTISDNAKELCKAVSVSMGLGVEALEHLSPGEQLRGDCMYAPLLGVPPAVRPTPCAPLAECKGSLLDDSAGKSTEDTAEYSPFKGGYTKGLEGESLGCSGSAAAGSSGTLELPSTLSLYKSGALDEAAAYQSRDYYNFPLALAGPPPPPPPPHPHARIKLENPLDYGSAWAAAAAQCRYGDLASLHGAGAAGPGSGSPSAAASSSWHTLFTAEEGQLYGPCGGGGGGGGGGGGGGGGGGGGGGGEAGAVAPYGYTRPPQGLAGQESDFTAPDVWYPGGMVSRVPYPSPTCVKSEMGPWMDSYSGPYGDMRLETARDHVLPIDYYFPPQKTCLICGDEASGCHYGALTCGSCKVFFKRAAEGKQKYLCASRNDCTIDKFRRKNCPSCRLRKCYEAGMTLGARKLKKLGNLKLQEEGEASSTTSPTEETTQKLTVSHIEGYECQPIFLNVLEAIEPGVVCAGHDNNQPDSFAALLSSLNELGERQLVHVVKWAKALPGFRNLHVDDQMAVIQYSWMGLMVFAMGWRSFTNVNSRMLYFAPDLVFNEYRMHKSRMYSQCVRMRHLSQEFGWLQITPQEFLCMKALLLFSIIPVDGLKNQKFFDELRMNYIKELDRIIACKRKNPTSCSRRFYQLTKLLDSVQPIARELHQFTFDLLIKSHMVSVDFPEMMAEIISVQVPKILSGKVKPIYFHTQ
How it was run: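 Quantitative HTS of the Tox21 10K library in HEK293 cells bearing a stably integrated UAS-controlled beta-lactamase reporter. Compound exposure lasted 16 h at 37C. Reporter activity was detected by FRET substrate fluorescence after 2 h at room temperature.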

[11] = molecular target: Androgen receptor (Homo sapiens) (UniProt P10275); assay: qHTS assay to identify small molecule agonists of the androgen receptor (AR) signaling pathway using the MDA cell line (AID 743040; note: nearly all actives have a fitted effect of over 20% in size; note: potency is the fitted concentration of half-maximal effect)
How it was run: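 Human breast carcinoma MDA-kb2 reporter cells (MMTV-luc, AR/GR elements) were treated for 16 h at 37C in 0% CO2 following a 5 h settling period. Signal was quantified by ONE-Glo luminescence.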

[12] = molecular target: Androgen receptor (Homo sapiens) (UniProt P10275); assay: qHTS assay to identify small molecule antagonists of the androgen receptor (AR) signaling pathway using the MDA cell line (AID 743042; note: nearly all actives have a fitted effect of over 55% in size; note: potency is the fitted concentration of half-maximal effect)
How it was run: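 MDA-kb2 breast carcinoma cells carrying MMTV-luciferase (AR/GR responsive) were co-treated with compounds and the agonist R1881 for 16 h at 37C. Inhibition read as ONE-Glo luminescence; CellTiter-Fluor fluorescence measured in parallel for cytotoxicity.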

[13] = qHTS assay for identifying genotoxic compounds that show differential cytotoxicity against isogenic chicken DT40 cell lines with known DNA damage response pathways - Rev3 mutant cell line (AID 743014); note: nearly all actives have a fitted effect of over 55% in size; note: potency is the fitted concentration of half-maximal effect
[14] = molecular target: Androgen receptor (Homo sapiens) (UniProt P10275); assay: qHTS assay to identify small molecule antagonists of the androgen receptor (AR) signaling pathway (AID 743035; active = well fitted inhibition curve with a large enough effect in the signal ratio in the repeat runs, not every such curve was filed as active; the % refers to the signal ratio)
How it was run: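 HEK293 cells stably carrying UAS-beta-lactamase reporter, 2,000/well, given compounds plus R1881 agonist and incubated 16 h at 37C. LiveBLAzer B/G FRET substrate then added for 2 h at room temperature before fluorescence reading.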

[15] = qHTS RealTime-Glo MT Cell Viability Assay in HEK293 cells - 0 hour (AID 1224880); note: top concentration of the series differs between compounds; nearly all actives have a fitted effect of over 45% in size
How it was run: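 600 cells/well were plated with the nonlytic NanoLuc/prosubstrate reagent, pre-incubated 5 h, then given 23 nL of compound in DMSO. Incubation at 37 C for 40 h, with luminescence from viable-cell-reduced substrate read repeatedly from 0 h.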

[16] = qHTS assay to identify small molecule antagonists of the estrogen receptor alpha (ER-alpha) signaling pathway using the BG1 cell line in the presence of 0.1 nM 17-beta-estradiol - cell viability counter screen (AID 1259241); note: nearly all actives have a fitted effect of over 40% in size
How it was run: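 Cells were plated and left 24 hr, compounds in DMSO were pinned in, 17beta-estradiol was added to 0.1 nM final, and after 22 hr CellTiter-Fluor reagent was added for 30 min before fluorescence was read.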

[17] = qHTS assay to identify small molecule antagonists of the androgen receptor (AR) signaling pathway using the MDA cell line in the presence of 0.5 nM R1881 - cell viability counter screen (AID 1259242); note: nearly all actives have a fitted effect of over 45% in size
How it was run: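 MDA-kb2 cells (MMTV-luciferase, AR/GR responsive) were treated with compounds plus 0.5 nM R1881 (final) for 16 hr at 37C, 0% CO2. Viability was then read in the same wells as live-cell protease fluorescence (CellTiter-Fluor, 30 min).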

[18] = qHTS assay to identify small molecule HDAC inhibitors (AID 1259364); note: top concentration of the series differs between compounds; nearly all actives have a fitted effect of over 45% in size
How it was run: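 Wild-type HCT-116 cells, plated overnight at 37 C, exposed to compounds 2 hr at 37 C; luminogenic HDAC-Glo substrate then added 30 min at room temperature. Luminescence reports relative endogenous class I/II HDAC activity.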

[19] = molecular target: Estrogen receptor (Homo sapiens) (UniProt P03372); assay: qHTS assay to identify small molecule antagonists of the estrogen receptor alpha (ER-alpha) signaling pathway using the BG1 cell line in the presence of 0.1 nM 17-beta-estradiol (AID 1259244); note: nearly all actives have a fitted effect of over 50% in size
How it was run: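 VM7Luc4E2 cells (endogenous full-length ER-alpha, 4×ERE-luciferase), kept 5 days in phenol red-free, charcoal-stripped FBS medium; 4,000 cells/well. Compounds added with 0.1 nM (final) 17beta-estradiol, 22 hr at 37C; luminescence read with ONE-Glo after 30 min.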

Measured: Potency

Cc1ccc([N+](=O)[O-])cc1N
inactive: [1] | [2] | [3] | [4] | [5] | [6] | [7]

Cc1ccccc1-n1c(C)nc2ccccc2c1=O
inactive: [1] | [8] | [9]

Clc1ccc2c(c1)C(c1ccccc1)=NCc1nncn1-2
inactive: [1] | [8] | [10] | [11] | [12]

C[C@@H](CO)NC(=O)[C@@H]1C=C2c3cccc4[nH]cc(c34)C[C@H]2N(C)C1
active: [11] 26.6 µM
inactive: [1] | [8] | [13] | [14] | [12]

CC[N+](C)(CC)CCOC(=O)C(O)(c1ccccc1)c1ccccc1
inactive: [1] | [8] | [9]

CC(=O)OCC(=O)[C@H]1CC[C@H]2[C@@H]3CC[C@H]4C[C@H](O)CC[C@]4(C)[C@H]3C(=O)C[C@]12C
inactive: [1] | [8] | [9]

CCC(=O)O[C@]1(c2ccccc2)CCN(C)C[C@H]1C
inactive: [1] | [14] | [10] | [11] | [12] | [9]

COc1ccc2c3c1O[C@H]1[C@@H](O)C=C[C@H]4[C@@H](C2)NCC[C@@]341
inactive: [1] | [8] | [13]

CCC(N)Cc1c[nH]c2ccccc12 (configuration not stated)
inactive: [1] | [13]

C[C@]12CC[C@H]3[C@@H](CCC4=C(O)C(=O)CC[C@@H]43)[C@@H]1CC[C@@H]2OC(=O)CCC1CCCC1
inactive: [1]

CCCCNCC(O)c1ccc(O)cc1 (configuration not stated)
inactive: [1] | [13]

[S]=[Sb](=[S])[S][Sb](=[S])=[S]
inactive: [1] | [8]

C[C@@H](Cc1ccccc1)N(C)C
inactive: [1] | [14] | [10] | [11] | [12]

CC(C)(C)c1ccc(O)cc1
inactive: [15]

CC(Cc1ccccc1)NC=O (configuration not stated)
inactive: [1] | [13]

CCC(=O)O[C@@](Cc1ccccc1)(c1ccccc1)[C@@H](C)CN(C)C
inactive: [1] | [13]

O=C1CCCCC1CN1CCCCC1 (configuration not stated)
inactive: [1] | [8] | [14] | [10] | [11] | [12]

COC1=CC=C2[C@H]3Cc4ccc(OC)c5c4[C@@]2(CCN3C)[C@H]1O5
inactive: [1] | [8]

CN(C)CCCCCCN(C)C
inactive: [8] | [13] | [16] | [17]

Cc1ccccc1-n1c(CF)nc2ccc(N)cc2c1=O
active: [11] 26.6 µM
inactive: [1] | [13] | [14] | [10] | [12]

Oc1c(Cl)cc(Cl)cc1Cl
inactive: [15] | [18]

CCNCC(O)c1cccc(O)c1 (configuration not stated)
inactive: [1] | [8] | [13] | [9]

COC(COC(N)=O)C1=C(N2CC2)C(=O)C(C)=C(N2CC2)C1=O (configuration not stated)
inactive: [11]
active: [1] 0.298 µM | [12] 1.33 µM

CCC1(c2cnc[nH]2)Cc2ccccc2C1
inactive: [9] | [16] | [17] | [19] | [4] | [5] | [6] | [7]
active: [13] 26.6 µM

CCC1(C)CC(=O)NC(=O)C1
inactive: [1] | [8] | [13] | [9]

CCC1(CC)C(=O)NC(=O)N(C)C1=O
inactive: [1] | [8] | [13] | [9]
